# Results as given in ChEMBL document CHEMBL4513216, “Probing the Open Global Health Chemical Diversity Library for Multistage-Active Starting Points for Next-Generation Antimalarials” (ACS Infect Dis, 2020).
# The campaign covered roughly 69,000 compounds. About 8,600 (12%) showed an effect of 50% or more. This is one part of a sample in which strong results are shown more often than they occur.
# Tested on: Plasmodium berghei
# Test: Screen against P. berghei liver stage (PbLuc), transformed with Luciferase, at 10uM
# Format: functional, HepG2
# Conditions: tested at 10 uM
row,Structure (SMILES),INHIBITION
1,CCn1cnnc1C1CCN(C(=O)c2cc3c(s2)CCC3)CC1,61.3%
2,Cc1ccc2c(n1)N(C)CCN(Cc1cnn(C)c1)C2,49.4%
3,COc1ccccc1CC1CCCN(C(=O)c2n[nH]c3c2CCC3)C1 (stereo not drawn),19%
4,CNc1nc2cn(C3CC(C)(C)NC(C)(C)C3)c(=O)c-2c[nH]1,25.1%
5,CCc1nc(CNc2cc(C)nc(-c3cccnc3)n2)cs1,54.9%
6,CCn1cc(NC(=O)NCC(c2ccc(OC)cc2)N(C)C)cn1 (stereo not drawn),34.85%
7,Cc1csc2c(C3CCN(C(=O)Cn4cncn4)CC3)nc(C)n12,32.3%
8,O=C(CC1CC1)N1CCc2ncc(CN3CCOCC3)n2CC1,42.7%
9,CCc1nc(NS(=O)(=O)c2cc(C)ccc2F)no1,-7.9%
10,O=C(c1cc2c([nH]c1=O)CCC2)N1CCCCC1c1cccc(F)c1 (stereo not drawn),54.7%
11,Cc1ccc(-c2nc(CC(=O)N3CCCC(NC(=O)C(C)C)C3)cs2)o1 (stereo not drawn),51.7%
12,CS(=O)(=O)N1CCN(c2ccnc(N3CCCCC3)n2)CC1,58.5%
13,CN(CC1CCOC1)c1ccc(Br)cn1 (stereo not drawn),44.2%
14,O=C(NC[C@]12COC[C@H]1CN(Cc1cccs1)C2)c1ccsc1,20.5%
15,c1ccc(CN2Cc3nccn3CC(Cn3cccn3)C2)nc1 (stereo not drawn),56.6%
16,CC1c2ccsc2CCN1Cc1cc2c(cc1O)OCO2 (stereo not drawn),18.2%
17,Cc1c(NC(C)C(C)C)cccc1C(=O)NCc1nnc(C)n1C (stereo not drawn),-20.8%
18,CC(=O)N(Cc1noc(C)n1)C1CCN(Cc2c(C)noc2C)C1 (stereo not drawn),-27.8%
19,CCS(=O)(=O)N1CC(=O)N(CCOc2ccccc2)CC(O)C1 (stereo not drawn),-10.3%
20,CC(=O)N[C@H]1CN(S(=O)(=O)N(C)Cc2ccccc2)C[C@@H]1C1CC1,64.4%
21,COc1ccc(C(=O)CCc2nc(C3CC3)no2)cc1F,-19.1%
22,CCc1nn(C)c(Cl)c1CN1CCC2(C1)CN(C)C(=O)O2 (stereo not drawn),-73.7%

row,Structure (SMILES),INHIBITION
1,CCOCc1cnc2n1CCN(C(=O)Cc1ccccn1)C2C (stereo not drawn),37.8%
2,CCn1ccnc1CNCC(c1ccc(C)s1)N1CCOCC1 (stereo not drawn),60.3%
3,CC(C)C(Sc1nncn1C1CC1)C(=O)NCc1cccnc1 (stereo not drawn),-38%
4,CCn1nc(C)c(NC(=O)CN2CCC(c3ccccc3Cl)C2)c1C (stereo not drawn),48.2%
5,O=C(NCCCN1CCOCC1)c1ccn(COc2ccc(Br)cc2)n1,47.4%
6,CCn1ccnc1CN1CCN(CC(=O)NC2CCOCC2)CC1,22.5%
7,Oc1coc2cc(OC[C@@H]3CCCN4CCCC[C@H]34)ccc12,56.2%
8,CCCN1CCN(C(=O)c2cc3ccccc3cn2)[C@H]2CS(=O)(=O)C[C@H]21,43.9%
9,Cc1cnn(CC2CN(c3ncnc4ccccc34)CCO2)c1 (stereo not drawn),64.4%
10,Cc1nc(Nc2nnc(C)s2)cc(C2CCCN2S(C)(=O)=O)n1 (stereo not drawn),6.32%
11,CCN(CC)S(=O)(=O)N(C)Cc1ccc2c(c1)OCCO2,-85%
12,COc1c(C2CCCN2C(=O)c2ccc(C#N)cc2)c(C)nn1C (stereo not drawn),7.67%
13,Cn1ncc(-c2cc(-c3cccc(O)c3)nc(N)c2C#N)c1C1CC1,80%
14,CN(C)Cc1cn(-c2ccccc2C(=O)NCCC2CCCN2C)cn1 (stereo not drawn),10%
15,CCOc1ccccc1CCC(=O)Nc1c(C)nn(C)c1C,22.6%
16,CCN1CCN(C(=O)NC(C)c2noc(-c3ccccc3)n2)CC1 (stereo not drawn),51.1%
17,CN(C)S(=O)(=O)N1CCC(C)(c2ncc(C(N)=O)s2)CC1,-7.66%
18,CC(NC(=O)CSCC#N)c1cccc(Cl)c1 (stereo not drawn),-29.7%
19,O=C(NCC1CC1)[C@H]1C[C@H]2OCC[C@H]2N(Cc2ccoc2)C1,35.3%
20,Cc1cc(NC2CCc3nc(C(C)C)nn3C2)n2ncnc2n1 (stereo not drawn),49.1%
21,N#Cc1cccnc1NCc1ccc(S(=O)(=O)NCC2CCCO2)cc1 (stereo not drawn),55.6%
22,COc1c(CNCCNC(=O)c2ccccc2)c(C)nn1C,15.3%

row,Structure (SMILES),INHIBITION
1,CCn1ccnc1CN1CCN(CCOc2ccccc2OC)CC1,27.1%
2,N#CC(NC(=O)CCCOc1cccnc1)c1ccc(F)cc1F (stereo not drawn),66.9%
3,O=C(c1cc(C2CC2)[nH]n1)N1CCN(c2nccs2)CC1,6.02%
4,Cc1nc(CN(C)C2CCN(Cc3nc(C4CC4)no3)C2)no1 (stereo not drawn),40.9%
5,CN(C)[C@@H]1CO[C@H](CNC(=O)c2ccccc2)[C@H]1O,53%
6,N#Cc1ccccc1CN1C[C@H]2CC[C@@H](C1)N(CC1CC1)C2=O,25.1%
7,Cc1ccc(C(=O)NS(=O)(=O)c2ccccc2Cl)c(=O)[nH]1,35.9%
8,CC(C)Cc1cc(C(=O)NC(C)C)[nH]n1,50.8%
9,CC(=O)Nc1cccc(Cn2nc(C)nc2C)c1,39.7%
10,CC(C)N(C)C(=O)C1CCC2(CCNCC2)O1 (stereo not drawn),27.7%
11,Cc1ccc(CN2C[C@@H]3CN(c4ncc(F)cn4)C[C@@H]3C2)cc1,46.7%
12,c1cnn(CC2CN(c3ncnc4[nH]ccc34)CCO2)c1 (stereo not drawn),13.3%
13,O=C(O)c1cc2c(nc1O)CC(c1cccs1)CC2=O (stereo not drawn),-6.32%
14,CC(CN1CCOCC1)NC(=O)c1cc(Cl)c2c(c1)OCO2 (stereo not drawn),29.8%
15,COCC(NC(=O)c1cccnc1)c1cccc(C(F)(F)F)c1 (stereo not drawn),7.44%
16,CN(C)c1ccc(C(O)CNS(=O)(=O)C2CC2)cc1 (stereo not drawn),38.1%
17,O=C(C[S+]([O-])Cc1csc(C2CCCC2)n1)NC1CCCC1 (stereo not drawn),36.9%
18,COc1cc2cc(C)c(SCCN3CCCC3)nc2cc1OC,33.2%
19,CCc1cnccc1C(=O)NC1CCN(C(=O)C2CCCCC2)CC1,38.7%
20,COCCC1(CO)CCCN(C(=O)c2cccnc2OC)C1 (stereo not drawn),43.4%
21,Cc1ccnc(NCCNC(=O)c2ccccc2NCC(=O)O)c1,11.6%
22,COCc1cccc(CNCc2c(C)nn(C)c2N(C)C)c1,44.3%

row,Structure (SMILES),INHIBITION
1,Cn1nc(Br)c2c(NCCS(N)(=O)=O)ncnc21,36.4%
2,COCC(=O)N1CCC(c2nc3ccc(-c4ccncc4)cn3n2)CC1,53.4%
3,O=C(c1ccno1)N1CCOC[C@H](Oc2ccc(C(F)(F)F)cc2)C1,50.2%
4,CCSCCn1cc(-c2ncc[nH]2)nn1,59.1%
5,CCCn1cc(NC(=O)c2cccnc2O)ccc1=O,58.5%
6,COc1ccc(NC(C)C(=O)N2CCN(c3ccccc3)CC2)cn1 (stereo not drawn),21.6%
7,O=C(O)c1ccccc1-c1ccc(CN2CC(O)C2)cc1,-13.7%
8,CCn1c(C)cc(C(=O)N2C[C@@H](C(=O)O)[C@H](c3ccccc3)C2)c1C,35.8%
9,COCCCNC(=O)CN1CCC(c2ccccc2)C1 (stereo not drawn),-4.99%
10,CC(=O)NCCN1CCC(c2cccs2)CC1,-19.4%
11,CCOCCNC(=O)[C@@H]1CCCN1c1nccc(Nc2ccccc2)n1,6.55%
12,Cc1c(C(C)NC(=O)Nc2ccc(F)c(F)c2)cnn1C (stereo not drawn),6.26%
13,Cc1ccc(C)c(NC(=O)Cn2nc(C)c(C#N)c2N)c1,14.6%
14,COCCC1CCN(CC(C)n2cnc3ccccc32)CC1 (stereo not drawn),-3.47%
15,O=S(=O)(N1CCCC1)N1CC(c2ccnc(Nc3ccccn3)n2)C1,26.7%
16,CN(C)c1cc(CNC(=O)Nc2cccnc2N2CCCC2)ccn1,-60.4%
17,CCc1nc(NCCc2c(C)nn(CC)c2C)c2cnn(C)c2n1,65.7%
18,Cc1nccc(N[C@H]2CN(C(=O)C3(C#N)CCOCC3)C[C@@H]2C(C)C)n1,-5.1%
19,CCc1cnc(N)nc1NCCc1ccc(OC)cc1OC,58.05%
20,CC(C)NC(=O)O[C@H]1COCCN(c2nc3ccccc3s2)C1,-1.12%
21,CN1CCN(Cc2cn3c(n2)CN(C(=O)c2cccn2C)CC3)CC1,54.7%
22,Cc1nc2cc(C(=O)N3C[C@@H](NS(C)(=O)=O)[C@H](C(C)C)C3)ccc2[nH]1,39%

row,Structure (SMILES),INHIBITION
1,CCNCCc1nc2cc(F)ccc2[nH]1,72.3%
2,CNC(=O)C(C)(C)N1CCC[C@H]1C(=O)NCCN(C)C,49.4%
3,CCn1cc(CNC(=O)c2nn(CC)cc2Br)cn1,76%
4,CCn1c(CC2CCN(S(=O)(=O)Cc3ccccc3)CC2)nn(C)c1=O,-28.1%
5,CC(=O)Nc1nc(CN2CCCCC2Cn2cccn2)cs1 (stereo not drawn),-15.8%
6,Cc1ccc(N(CCC#N)C(=O)CN2CCCC2c2cccs2)cc1 (stereo not drawn),-3.48%
7,CC(=O)N1CCC2(CC1)CN(CC1CC1)c1ccc(F)cc12,37.6%
8,Cc1nc(N2CCOCC2)nc2c1CCN(C(=O)C1(C#N)CC1)CC2,30.3%
9,CCN(C)c1ncnc2c1CCN(S(=O)(=O)c1ccccc1)CC2,43.9%
10,Nc1nc2c(c(NC(=O)Nc3cccc(Cl)c3)n1)CCCC2,88.8%
11,O=C(C1=CCCC1)N1C[C@H]2CCC[C@@]2(COCc2ccncc2)C1,47.9%
12,COc1ccc(-c2cc(C3CCCNC3)ccn2)cc1 (stereo not drawn),-3.02%
13,COc1cc(C2CC(=O)Nc3c2c(=O)[nH]n3C2CCCC2)ccc1O (stereo not drawn),27.4%
14,COCc1nc(C2CCN(Cc3nccn3C)CC2)no1,-11.7%
15,CCC(=O)NS(=O)(=O)c1cccnc1Nc1cccc(Cl)c1Cl,42.6%
16,CO[C@H]1CC[C@H]2[C@H]1OCCN2C(=O)CC1=CCCCC1,32.5%
17,Cc1noc(C)c1CN(C)CCC(=O)N1CCc2sccc2C1,0.932%
18,COCC(=O)NCc1cc(=O)n2c(n1)CN(Cc1ccncc1)CCC2,22.2%
19,CSc1nccn1-c1ccc(C(=O)NCC2CC2)cc1,36.1%
20,CN(Cc1ccsc1)C(=O)Nc1ccc(N(C)C)nc1,33.8%
